# S1P4 antagonist = blocks the human S1P4 receptor | O95977 | S1P4-expressing cells, antagonist mode, reporter read-out | inhibition, % at 4.98 µM | 0.26% of 220,000 active; in the data active = inhibition above about 29%
# S1P3 antag-1 = blocks the human S1P3 receptor; CHO S1P3 NFAT-BLA reporter, FRET fluorescence, antagonist mode; inhibition, % at 4.98 µM; 0.27% of 170,000 active;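 active = inhibition above the plate cutoff, the mean inhibition of test wells on that plate plus 3 SD, cut at about 28% in these data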;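 also: cells challenged with S1P at its EC80 of 0.8 µM; blue over green emission ratio from cleaved BLA substrate after 4 h stimulation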
# S1P4 ag = human S1P4 receptor agonism. activation, % at 4.98 µM. S1P4-expressing cell line, agonist reporter assay. AID 1509. O95977. 0.35% of 220,000 active; in the data active = activation above about 11%
# GALR2 agonist = activates the human galanin receptor 2. O43603. GALR2-expressing cells, agonist activation read-out. activation, % (test concentration not listed). 0.48% of 140,000 active; in the data active = activation above about 5%, passing the limit was not always enough
# Target sequence (O43603 whole entry, looked up): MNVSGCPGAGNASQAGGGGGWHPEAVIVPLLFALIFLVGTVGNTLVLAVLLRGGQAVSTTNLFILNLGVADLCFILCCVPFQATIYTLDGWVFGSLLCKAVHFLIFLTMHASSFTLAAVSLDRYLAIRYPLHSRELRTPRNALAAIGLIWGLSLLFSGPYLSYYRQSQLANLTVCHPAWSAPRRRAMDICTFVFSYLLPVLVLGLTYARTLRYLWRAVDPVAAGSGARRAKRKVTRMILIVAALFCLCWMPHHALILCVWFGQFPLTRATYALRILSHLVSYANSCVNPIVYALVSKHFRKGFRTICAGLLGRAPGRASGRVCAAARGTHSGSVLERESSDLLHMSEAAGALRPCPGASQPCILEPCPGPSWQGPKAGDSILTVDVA
# GALR2 blocker = GALR2 (human) receptor antagonism | O43603 | GALR2-expressing cells, antagonist mode | inhibition, % at 4 µM | 0.39% of 140,000 active | AID 828; in the data active = inhibition above about 27%;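 also: cells stimulated with galanin 1-16 at roughly its EC80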
# S1P3 antag-2 = human S1P3 receptor antagonism, confirmation; CHO S1P3 NFAT-BLA reporter, FRET, antagonist mode; shares compounds with S1P3 antag-1; 30% of 240 active; inhibition, % at 4.98 µM;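 active = inhibition above the hit threshold that was computed for the earlier primary screen, cut at about 30% in these data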
# Numbers stand for hits; - = inactive; . = no result shown. In the library only some 1.3% were active in any assay of this set; here they are far more common.
SMILES,S1P4 antagonist,S1P3 antag-1,S1P4 ag,GALR2 agonist,GALR2 blocker,S1P3 antag-2
CC(C)(C)C(=O)Nc1cc(S(=O)(=O)N2CCCCC2)ccc1N1CCCCC1,-,-,-,.,.,.
Cc1onc(-c2ccccc2)c1CNC(=O)CN1C(=O)c2ccccc2C1=O,-,-,-,.,.,.
O=C(Nc1ccccc1)C(c1ccccc1)C1CCCC1 (stereo not drawn),-,52.4,-,-,-,48.2
COc1ccccc1NC(=O)c1cc2ccc(O)cc2o/c1=N\O,-,-,-,-,-,.
COc1ccc(NC(=S)NNC(=O)C2CC2c2ccc(C)cc2)cc1 (stereo not drawn),-,33,-,-,-,-
Cc1ccc(NC(=O)C2(c3ccc([N+](=O)[O-])cc3)CCCC2)cc1,-,48,-,-,-,50
COc1ccc(NC(=S)N2CCN(C(=O)C3CCCO3)CC2)c(OC)c1 (stereo not drawn),-,-,-,-,-,.
O=C(CN1CCN(Cc2ccccc2)CC1)NCCNc1ccc([N+](=O)[O-])cn1,-,51,-,.,.,-
Cc1ccc(NC(=O)c2sc(N)nc2-c2ccc([N+](=O)[O-])cc2)c(C)c1,-,-,-,.,.,.
CC(CC(=O)N1CCN(c2ccc(C(F)(F)F)cn2)CC1)n1ccnc1 (stereo not drawn),-,36,-,.,.,-
CN1CCN(/N=C/c2ccc(-c3ccc([N+](=O)[O-])cc3Cl)o2)CC1,-,54,-,.,.,-
CCN1/C(=C/C=C/c2oc3ccc(-c4ccccc4)cc3[n+]2CC)Oc2ccc(-c3ccccc3)cc21,-,31,-,.,.,54
N#Cc1cc2c(=O)n3ccccc3nc2n(Cc2cccnc2)c1=O,.,-,.,.,.,.
OC(CN1CCOCC1)c1ccc(F)cc1 (stereo not drawn),-,37,-,.,.,-
Cc1nnc(-c2ccccc2)nc1N(C)C,-,-,-,.,.,.
Cc1cc(C)c(C)c(S(=O)(=O)N2CCN(C(=O)CCC(=O)N3CCOCC3)CC2)c1C,-,31,-,.,.,-
C/C(Cn1nnc2ccccc21)=N\NC(=O)c1cccc(Br)c1,-,29,-,-,-,-
C=CCNC(=S)Nc1ccc(Cl)c(S(=O)(=O)N2CCOCC2)c1,-,70,-,.,.,-
C(=N\NC1=Nc2cccc3cccc1c23)/c1ccccn1,-,29,-,.,.,-
CCOc1nc(-c2ccc(Cl)cc2)nc2ccccc12,-,39.3,-,-,-,-
Cc1nc(C(C)NC(=O)CCc2nnc(-c3ccsc3)o2)cs1 (stereo not drawn),-,38,-,.,.,-
COc1ccc(CN=C2NC(=O)CC(C(=O)Nc3ccccc3C)S2)cc1 (stereo not drawn),-,-,-,-,-,.
Cc1ccc(S(=O)(=O)ON=C2CCN(S(=O)(=O)c3ccccc3)CC2)cc1,-,.,-,-,-,.
Cc1cc(C(=O)CN2C(=O)NC3(CCCC3)C2=O)c(C)n1-c1ccc2c(c1)OCO2,-,-,-,-,-,.
COc1ccc(S(=O)(=O)N2c3ccccc3OCC2c2ccccc2)cc1 (stereo not drawn),-,.,-,-,-,.
SMILES,S1P4 antagonist,S1P3 antag-1,S1P4 ag,GALR2 agonist,GALR2 blocker,S1P3 antag-2
CC1(C)OC(=O)C(=CNc2ccc(F)cc2)C(=O)O1,-,-,-,-,-,.
COc1ccc(Cn2ccnc2)cc1Br,-,.,-,-,-,.
Cc1ccc(NC(=O)C(OC(=O)c2ccc(F)cc2)c2ccccc2)cc1Cl (stereo not drawn),-,35.5,-,-,-,54.5
O=C(/C=C/c1ccco1)Nc1ccccn1,-,-,-,-,-,.
CN(C)CC(CCCCC(CN(C)C)C(=O)c1ccccc1)C(=O)c1ccccc1 (stereo not drawn),-,-,-,.,.,.
O=[N+]([O-])c1c(NCc2ccco2)ccc2nonc12,-,106.5,-,.,.,-
CC(C)[C@H](NC(=O)c1ccco1)C(=O)NC12CC3CC(CC(C3)C1)C2,-,-,-,.,.,.
COc1cccc(C(=O)O/N=C2\CCS(=O)(=O)c3sccc32)c1,-,-,-,.,.,.
CC1=[N+](C)c2c(ccc3cccnc23)C1(C)C,-,29,-,.,.,-
COc1ccc(C(CC(=O)c2ccc(C)cc2)Nc2ccc([N+](=O)[O-])cc2)cc1 (stereo not drawn),-,44,-,-,-,79
O=C(N/N=C/c1ccc(O)cc1)Nc1cccc2nsnc12,-,31.3,-,.,.,-
COc1ccc(-[n+]2c(C)cc(/C=C3\Sc4ccccc4N3C)cc2C)cc1,-,50.3,-,.,.,30.2
O=C1c2cccc3c(N4CCCCC4)ccc(c23)C(=O)N1c1cccc(O)c1,-,51.1,-,.,.,45.0
CC(C)N1CCN(Cc2cccn2-c2nccs2)CC1CCO (stereo not drawn),-,-,-,.,.,.
Cc1cccc(Cn2nc(C(C)(C)C)cc2C(=O)Nc2ccc(F)cc2)c1,-,37,-,.,.,53
CCC(O)C1CCN(C(=O)c2cc(COc3ccc4ncccc4c3)on2)CC1 (stereo not drawn),-,33,-,.,.,-
Cc1ccc(C(=O)OCC(=O)NCc2cccs2)cc1S(=O)(=O)N1CCOCC1,-,-,-,.,.,.
Nc1nnc(SCC(=O)OCC(=O)Nc2ccc(Br)cc2F)s1,-,-,-,.,.,.
C/C(=N\Nc1c([N+](=O)[O-])c(C)nn1C)c1ccc(F)cc1F,-,-,-,.,.,.
NS(=O)(=O)c1ccc(CNC(=O)/C=C/c2cccc([N+](=O)[O-])c2)cc1,-,-,-,.,.,.
Cc1c(CCOC(=O)c2cc([N+](=O)[O-])cc([N+](=O)[O-])c2)sc[n+]1CC(=O)c1ccc(Br)cc1,-,37.6,-,.,.,-
O=C(CSc1ncccn1)N1CCN(S(=O)(=O)c2ccccc2)CC1,-,-,-,.,.,.
CCCNC(=O)Cn1cnc2sc(C(=O)N3CCN(Cc4ccc5c(c4)OCO5)CC3)c(C)c2c1=O,-,30.4,-,.,.,-
Cc1cc(OCC(O)CN)ccc1Cl (stereo not drawn),-,-,-,.,.,.
COC(=O)C(C)(C)ONC(=O)Nc1ccccc1Cl,-,39.0,-,.,.,-
SMILES,S1P4 antagonist,S1P3 antag-1,S1P4 ag,GALR2 agonist,GALR2 blocker,S1P3 antag-2
CCC(C(=O)OCC(=O)c1ccc2c(c1)NC(=O)CO2)c1ccccc1 (stereo not drawn),-,-,-,.,.,.
COc1cc(/C=C(\C#N)C(=O)NCC2CCCO2)ccc1OCCC(C)C (stereo not drawn),-,-,-,.,.,.
Cc1nn(C)cc1C(C(=O)NC1CCCCC1)N(CCc1ccccc1)C(=O)c1cnccn1 (stereo not drawn),-,-,-,.,.,.
O=c1c2c3c(sc2nc(N2CCNCC2)n1CCc1ccccc1)CCCCC3,-,-,-,.,.,.
O=C(Nc1ccc(OC(F)F)c(Cl)c1)C(c1ccccc1)c1ccccc1,-,50,-,-,-,59
Cc1ccc(Nc2nnc(SCC(=O)c3ccc(Br)s3)s2)c(C)c1,-,-,-,-,-,.
CC(=O)N1CCc2cc(S(=O)(=O)NCCC3=CCCCC3)ccc21,-,.,-,-,-,.
COC(=O)c1ccc(N2CCN(C(=O)c3ccccc3)CC2)c(NC(C)=O)c1,-,40.2,-,.,.,-
CCOc1cc(S(=O)(=O)NCc2ccncc2)ccc1Cl,-,28.9,-,.,.,-

# Screening data as filed in PubChem BioAssay.
